Test results as given in ChEMBL document CHEMBL3988442, “University of Dundee, Small-Polar-MMV Screening Library” (2021).
For some of these results: Measured potencies and affinities stand elsewhere.

How the values were obtained:
Parameters in all cases: scale not given: direction of the effect not stated beside the values
[1] = target: Protein translocase subunit SecA (Escherichia coli (strain K12)) (UniProt P10408); assay: Assay to Identify E. coli SecA ATPase Inhibitors; format: functional; conditions: 30 µM
Chain of Protein translocase subunit SecA (Escherichia coli (strain K12)) (P10408 whole entry): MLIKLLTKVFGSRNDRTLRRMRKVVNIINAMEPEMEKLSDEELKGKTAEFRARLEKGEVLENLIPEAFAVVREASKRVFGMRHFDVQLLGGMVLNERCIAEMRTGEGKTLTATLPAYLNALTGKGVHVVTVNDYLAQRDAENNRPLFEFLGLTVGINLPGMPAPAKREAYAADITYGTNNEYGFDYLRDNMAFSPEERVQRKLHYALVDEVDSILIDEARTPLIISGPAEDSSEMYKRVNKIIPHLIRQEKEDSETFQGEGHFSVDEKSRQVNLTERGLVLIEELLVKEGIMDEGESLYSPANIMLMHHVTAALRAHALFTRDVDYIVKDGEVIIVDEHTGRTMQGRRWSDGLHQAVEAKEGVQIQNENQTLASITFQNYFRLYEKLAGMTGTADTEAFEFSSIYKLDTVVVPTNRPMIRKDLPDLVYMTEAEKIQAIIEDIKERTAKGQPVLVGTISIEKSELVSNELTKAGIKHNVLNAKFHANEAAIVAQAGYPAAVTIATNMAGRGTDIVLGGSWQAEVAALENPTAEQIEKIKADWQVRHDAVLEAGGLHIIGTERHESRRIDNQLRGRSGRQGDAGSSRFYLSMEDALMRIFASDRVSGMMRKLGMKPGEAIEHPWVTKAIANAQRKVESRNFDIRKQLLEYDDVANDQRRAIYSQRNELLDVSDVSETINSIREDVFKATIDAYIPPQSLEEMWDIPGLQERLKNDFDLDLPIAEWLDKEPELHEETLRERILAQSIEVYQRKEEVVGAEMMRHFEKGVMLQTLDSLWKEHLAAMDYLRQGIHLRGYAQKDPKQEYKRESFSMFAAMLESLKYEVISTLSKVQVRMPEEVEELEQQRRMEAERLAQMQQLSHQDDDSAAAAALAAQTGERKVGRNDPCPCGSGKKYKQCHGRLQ

[2] = target: T1, Ubiquitin-activating enzyme e1, putative (Leishmania donovani (strain BPK282A1)) (UniProt E9BSI1); assay: Leishmania donovani Ubiquitin Activating Enzyme (LdE1); format: functional; conditions: 30 µM
T1 sequence (whole entry): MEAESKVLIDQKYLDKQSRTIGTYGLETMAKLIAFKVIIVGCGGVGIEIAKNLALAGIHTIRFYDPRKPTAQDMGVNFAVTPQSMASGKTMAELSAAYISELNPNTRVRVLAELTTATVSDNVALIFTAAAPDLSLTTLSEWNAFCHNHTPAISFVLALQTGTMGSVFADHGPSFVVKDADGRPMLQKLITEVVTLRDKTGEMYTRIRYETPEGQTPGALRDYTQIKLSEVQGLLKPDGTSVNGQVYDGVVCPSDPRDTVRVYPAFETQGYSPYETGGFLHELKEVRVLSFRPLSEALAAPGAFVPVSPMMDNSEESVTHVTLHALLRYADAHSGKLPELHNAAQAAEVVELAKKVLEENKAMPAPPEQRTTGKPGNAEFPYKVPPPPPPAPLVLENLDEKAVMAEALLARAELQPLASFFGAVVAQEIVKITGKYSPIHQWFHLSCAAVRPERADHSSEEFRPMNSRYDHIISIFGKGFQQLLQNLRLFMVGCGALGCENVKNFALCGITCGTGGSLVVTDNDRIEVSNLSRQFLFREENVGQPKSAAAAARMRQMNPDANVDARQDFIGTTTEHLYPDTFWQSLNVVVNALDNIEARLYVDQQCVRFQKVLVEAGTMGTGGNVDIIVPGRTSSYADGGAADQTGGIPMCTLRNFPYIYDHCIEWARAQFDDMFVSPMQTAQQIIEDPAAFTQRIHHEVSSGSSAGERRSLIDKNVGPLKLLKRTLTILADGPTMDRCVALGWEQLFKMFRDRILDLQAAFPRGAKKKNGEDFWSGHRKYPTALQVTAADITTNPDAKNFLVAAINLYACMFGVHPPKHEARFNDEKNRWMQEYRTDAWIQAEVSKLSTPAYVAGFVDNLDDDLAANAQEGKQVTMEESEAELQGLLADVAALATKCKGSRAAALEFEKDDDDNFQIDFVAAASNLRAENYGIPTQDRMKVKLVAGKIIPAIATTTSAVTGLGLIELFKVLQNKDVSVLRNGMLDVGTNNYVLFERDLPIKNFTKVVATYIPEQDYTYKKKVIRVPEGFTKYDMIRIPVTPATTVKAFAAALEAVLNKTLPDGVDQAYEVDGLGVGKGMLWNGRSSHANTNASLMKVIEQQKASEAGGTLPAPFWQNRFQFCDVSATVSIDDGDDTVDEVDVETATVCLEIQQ

[3] = target: AMP-activated protein kinase, AMPK (Homo sapiens) (UniProt P54646+O43741+P54619+Q9UGJ0+Q9Y478+Q13131+Q9UGI9); assay: AMP-dependent Kinase enzyme assay. An in vitro enzyme assay that detects ADP turnover that is directly proportional to AMPK activity. This uses naive AMPK that is activated during the assay with MK-8722; format: functional; conditions: 30 µM
[4] = target: Sialic acid-binding Ig-like lectin 9 (Homo sapiens) (UniProt Q9Y336); assay: Hs-Siglec9 ALPHAscreen SOP 20170721; conditions: 10 µM
Chain of Sialic acid-binding Ig-like lectin 9 (Homo sapiens) (Q9Y336 whole entry): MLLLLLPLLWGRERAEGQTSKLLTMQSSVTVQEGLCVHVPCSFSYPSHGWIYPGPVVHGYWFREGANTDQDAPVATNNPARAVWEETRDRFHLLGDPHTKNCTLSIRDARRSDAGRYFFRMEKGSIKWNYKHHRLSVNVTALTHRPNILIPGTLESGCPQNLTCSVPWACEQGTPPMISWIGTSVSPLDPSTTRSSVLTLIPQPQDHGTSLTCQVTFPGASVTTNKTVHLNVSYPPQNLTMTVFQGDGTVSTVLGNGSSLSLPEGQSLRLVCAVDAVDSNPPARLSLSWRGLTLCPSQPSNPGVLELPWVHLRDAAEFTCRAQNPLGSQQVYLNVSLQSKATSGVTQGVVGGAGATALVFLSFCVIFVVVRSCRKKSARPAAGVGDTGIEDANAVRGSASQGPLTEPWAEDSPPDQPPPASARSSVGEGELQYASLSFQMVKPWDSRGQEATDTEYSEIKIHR

Trypanosoma cruzi = assay: Trypanosoma cruzi phosphomannomutase and mannose-1-phosphate guanylyltransferase assay; format: functional; conditions: 10 µM
[5] = target: T2, Arginase-2, mitochondrial (Homo sapiens) (UniProt P78540); assay: in vitro enzyme assay to detect the production of urea directly proportional to the activity of Arginase II; format: functional; conditions: 33.3 µM; further: in the data most compounds retested in dose-response had high values
T2 sequence (whole entry): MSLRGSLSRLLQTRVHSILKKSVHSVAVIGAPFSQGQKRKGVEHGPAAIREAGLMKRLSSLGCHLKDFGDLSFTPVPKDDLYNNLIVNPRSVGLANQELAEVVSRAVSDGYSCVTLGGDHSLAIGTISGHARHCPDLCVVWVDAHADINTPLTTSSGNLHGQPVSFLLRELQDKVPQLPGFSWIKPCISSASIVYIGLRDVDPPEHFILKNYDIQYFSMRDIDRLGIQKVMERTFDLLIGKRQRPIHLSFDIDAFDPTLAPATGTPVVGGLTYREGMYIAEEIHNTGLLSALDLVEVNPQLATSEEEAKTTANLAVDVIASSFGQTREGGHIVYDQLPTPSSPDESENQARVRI

[6] = target: T3, Proteasome subunit beta (Trypanosoma cruzi) (UniProt O96673); assay: Trypanosoma cruzi proteasome chymotrypsin-like activity (TcProtChymo) assay.; further: in the data most compounds retested in dose-response had high values; format: functional; conditions: 9.37 µM
T3 sequence (whole entry): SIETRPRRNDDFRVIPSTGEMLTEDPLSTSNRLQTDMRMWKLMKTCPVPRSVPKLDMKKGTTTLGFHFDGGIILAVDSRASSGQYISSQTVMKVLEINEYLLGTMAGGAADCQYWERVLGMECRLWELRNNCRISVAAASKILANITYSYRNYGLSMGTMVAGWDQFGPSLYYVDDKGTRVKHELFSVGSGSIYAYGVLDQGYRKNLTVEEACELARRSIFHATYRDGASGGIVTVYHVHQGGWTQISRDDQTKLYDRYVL

Homo sapiens = species: Homo sapiens; assay: To identify inhibition of the IFN signalling (Jak-Stat) pathway via expression of an eGFP reporter gene under the control of an IFN-stimulated response element (ISRE) containing MxA promoter.; format: functional; conditions: 30 µM
[7] = target: T4, Tyrosyl-tRNA synthetase, putative (Trypanosoma cruzi (strain CL Brener)) (UniProt Q4DSP6); assay: Trypanosoma cruzi tyrosyl tRNA synthetase (TcYRS) _High Tyrosine SOP; format: functional; conditions: 30 µM; further: in the data most compounds retested in dose-response had high values
T4 sequence (whole entry): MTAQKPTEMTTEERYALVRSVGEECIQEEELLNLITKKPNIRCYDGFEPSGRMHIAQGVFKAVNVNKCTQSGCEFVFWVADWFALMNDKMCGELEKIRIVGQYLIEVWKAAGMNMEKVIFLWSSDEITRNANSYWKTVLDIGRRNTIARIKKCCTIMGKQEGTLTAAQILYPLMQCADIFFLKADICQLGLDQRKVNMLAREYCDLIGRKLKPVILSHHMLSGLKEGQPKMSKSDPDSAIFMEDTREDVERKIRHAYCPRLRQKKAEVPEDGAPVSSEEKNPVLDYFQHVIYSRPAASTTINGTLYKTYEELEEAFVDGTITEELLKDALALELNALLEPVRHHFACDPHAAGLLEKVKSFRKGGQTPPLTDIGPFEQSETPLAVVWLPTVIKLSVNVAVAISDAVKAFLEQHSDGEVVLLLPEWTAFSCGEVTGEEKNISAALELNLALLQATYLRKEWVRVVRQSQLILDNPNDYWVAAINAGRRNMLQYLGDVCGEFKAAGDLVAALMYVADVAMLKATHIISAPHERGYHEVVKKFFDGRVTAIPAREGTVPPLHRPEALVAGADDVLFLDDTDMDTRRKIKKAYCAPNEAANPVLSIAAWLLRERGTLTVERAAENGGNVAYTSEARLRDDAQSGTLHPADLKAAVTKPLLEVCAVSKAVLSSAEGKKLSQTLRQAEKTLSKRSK

[8] = target: T4, Tyrosyl-tRNA synthetase, putative (Trypanosoma cruzi (strain CL Brener)); assay: Trypanosoma cruzi tyrosyl tRNA synthetase (TcYRS) SOP; format: functional; conditions: 30 µM
[9] = target: Chromo domain-containing protein 1 (Saccharomyces cerevisiae (strain ATCC 204508 / S288c) (Baker's yeast)) (UniProt P32657); assay: ScCHD-1 Enzyme Inhibition Assay; format: functional; conditions: 30 µM; further: in the data most compounds retested in dose-response had high values
Chain of Chromo domain-containing protein 1 (Saccharomyces cerevisiae (strain ATCC 204508 / S288c) (Baker's yeast)) (P32657 whole entry, the tested form may be a part): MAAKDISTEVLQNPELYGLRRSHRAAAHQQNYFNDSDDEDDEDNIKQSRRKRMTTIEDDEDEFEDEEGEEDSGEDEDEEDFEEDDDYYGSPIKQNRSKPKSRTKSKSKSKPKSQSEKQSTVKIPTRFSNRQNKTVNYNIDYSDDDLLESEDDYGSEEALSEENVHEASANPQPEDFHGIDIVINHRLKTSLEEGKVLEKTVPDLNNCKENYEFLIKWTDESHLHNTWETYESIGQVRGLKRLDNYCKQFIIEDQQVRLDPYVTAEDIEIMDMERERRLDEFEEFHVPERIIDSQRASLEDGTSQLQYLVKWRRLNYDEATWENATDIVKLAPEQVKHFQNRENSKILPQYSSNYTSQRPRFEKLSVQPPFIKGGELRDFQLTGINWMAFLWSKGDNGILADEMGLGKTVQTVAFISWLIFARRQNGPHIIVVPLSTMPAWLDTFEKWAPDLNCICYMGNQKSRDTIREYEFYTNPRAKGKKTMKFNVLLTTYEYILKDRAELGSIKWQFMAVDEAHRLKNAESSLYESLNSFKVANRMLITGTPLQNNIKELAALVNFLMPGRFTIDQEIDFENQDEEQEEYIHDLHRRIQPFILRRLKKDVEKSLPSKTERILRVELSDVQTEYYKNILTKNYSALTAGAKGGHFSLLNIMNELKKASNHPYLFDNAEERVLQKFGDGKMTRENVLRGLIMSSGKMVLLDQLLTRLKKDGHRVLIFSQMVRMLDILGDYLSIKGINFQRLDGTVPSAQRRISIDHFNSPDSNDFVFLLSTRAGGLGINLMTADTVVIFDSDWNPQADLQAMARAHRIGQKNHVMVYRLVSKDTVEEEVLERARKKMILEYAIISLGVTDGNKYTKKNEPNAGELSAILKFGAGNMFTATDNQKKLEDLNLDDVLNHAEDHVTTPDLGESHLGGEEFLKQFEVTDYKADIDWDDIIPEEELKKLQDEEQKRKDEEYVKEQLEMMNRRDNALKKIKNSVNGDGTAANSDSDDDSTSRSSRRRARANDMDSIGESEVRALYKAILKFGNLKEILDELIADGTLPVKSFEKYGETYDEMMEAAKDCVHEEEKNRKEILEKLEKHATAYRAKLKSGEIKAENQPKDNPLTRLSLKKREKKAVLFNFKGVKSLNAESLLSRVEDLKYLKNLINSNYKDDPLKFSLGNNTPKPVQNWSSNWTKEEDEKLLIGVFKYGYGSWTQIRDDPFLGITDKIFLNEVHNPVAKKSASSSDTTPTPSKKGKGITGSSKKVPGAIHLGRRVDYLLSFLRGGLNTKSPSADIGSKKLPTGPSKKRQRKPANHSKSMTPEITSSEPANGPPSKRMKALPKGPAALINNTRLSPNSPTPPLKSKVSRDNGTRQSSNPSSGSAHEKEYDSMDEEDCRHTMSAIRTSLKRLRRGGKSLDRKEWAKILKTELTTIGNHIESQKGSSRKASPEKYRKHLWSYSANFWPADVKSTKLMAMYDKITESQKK

Structure (SMILES)	Percent Effect [1] [%]	Percent Effect [2] [%]	Percent Effect [3] [%]	Percent Effect [4] [%]	Percent Effect (Trypanosoma cruzi) [%]	Percent Effect [5] [%]	Percent Effect [6] [%]	Percent Effect (Homo sapiens) [%]	Percent Effect [7] [%]	Percent Effect [8] [%]	Percent Effect [9] [%]
Cc1nc(C2CCCN2CC(=O)NCCOc2ccccc2)no1 (stereo not given)	-3.91	5.26	-1.52	4.39	3.38	-0.383	12.7	-2.83	0.49	7.32	-12.7
Cn1cc(C(=O)CC2CCCN2C(=O)c2cncc3ccccc23)cn1 (stereo not given)	-2.2	6.33	-4.89	2.04	0.718	4.95	5.66	14.6	5.21	12.7	-15
CC(C)CNC(=O)[C@H]1CCS(=O)(=O)[C@@H]2CN(Cc3cccc(Cl)c3)C[C@H]12	-8.49	0	6.38	3.48	-2.15	0	12.3	12.5	3.96	1.22	3.36
O=C(c1ccsc1)N1CC(C(=O)N2CCOCC2)C2(CCOCC2)C1 (stereo not given)	-0.06	2.6	3.52	3.83	-6.21	-3.23	16.5	7.29	-29.6	-1.28	-0.146
c1cnn(Cc2cn3c(n2)CN(Cc2nccs2)CC3)c1	-2.43	-36.4	-0.581	-1.53	5.23	5.81	12.2	4.15	9.52	26.9	-6.74
CC(C)CCOCCNC(=O)Nc1cc(C(F)(F)F)c[nH]c1=O	-7.54	8.11	3.62	2.66	-0.464	-0.924	1.62	6.69	6.93	13.4	7.34
CC(C)c1noc(C(C)N2CCN(CCO)CC2)n1 (stereo not given)	0.448	21.6	-14.5	-3.22	-3.68	-9.22	12.2	16.1	5.42	6.17	-0.137
CCCNC(=O)c1c(-n2cnnn2)sc2c1CCC2	-1.2	7.89	4.3	2.22	-9.45	3.55	9.3	2.78	5.32	0	-5.31
NC(=O)c1ccc(N2CCCCC2)c(NC(=O)c2cncc(Br)c2)c1	-3.53	5.2	10.4	12.7	2.06	-78.6	12.5	35.7	3.23	11.1	-2.92
Cc1ccc(N2CCCC(NCc3cccc4c3OCCO4)C2)nn1 (stereo not given)	-2.62	16.2	-11.3	0.447	-1.23	-2	7.39	-7.93	10.3	18.5	-10.3
CC(C)Nc1ncnc2c1CCN(C(=O)Cc1ccccn1)CC2	-6.13	1.33	-12.1	-2.69	-6.48	-10.4	10.3	-12.6	-2.12	-2.56	-11
COc1cccc(COCC(=O)N2CCCC(N3CCCC3)CC2)c1 (stereo not given)	-1.29	-10.5	4.62	-2.23	2.26	0	6.52	-5.01	14.2	7.32	-0.94
CC(Sc1nnnn1C1CCOCC1)C(=O)NC1CCCCC1 (stereo not given)	-6.54	2.67	-2.78	37.4	3.21	3.65	13.8	24.9	7.1	16.1	-4.98
COCCn1ccc(=O)c(OCC(=O)Nc2ccccc2)c1C	-2.63	6.67	2.07	6.98	1.38	1.23	19.4	-6.23	1.06	20.5	-0.358
CC(NC(=O)NCc1cc[nH]n1)c1ccc2c(c1)CCC(=O)N2 (stereo not given)	-3.48	13	-2.39	10.7	5.43	0.712	4.9	4.17	4.85	21.9	-9.64
Cc1cnn(CCNCc2ccc(OCc3csc(C)n3)cc2)c1	-7.35	0	-1.8	8.64	10.2	-1.04	8.54	11.2	3.83	11.1	-5.91
OCCn1cc(CN2CCN(CCOCC(F)(F)F)CC2)cn1	2.27	13.5	-3.44	-6.72	-8.63	-3.14	13.6	6.37	4.95	3.66	-2.78
CCN1CCN(C2CCN(Cc3noc(C)n3)CC2)C1=O	-5.08	25.3	-3.66	-5.18	1.98	0.38	5.16	-0.161	7.39	21.5	-6.23
N#Cc1ccc(OCCCN2CCc3cncnc3C2)cc1	-5.04	5.06	-14.8	5.6	-3.68	-3.04	-6.14	18.3	-0.493	11.4	-4.55
O=C(c1ccc(=O)[nH]n1)N1CC(c2nc(Cc3ccccc3)no2)C1	-2.52	8.22	-1.62	7.99	3.33	20.9	14.4	0.0834	6.45	20	-5.6
